SNCA expr inhib – Primary qHTS assay for inhibitors of alpha-synuclein gene (SNCA) expression. Potency, µM (doses to about 57.2 µM), for the others: top-dose activity change, negative = inhibition, usual class: inhibitors. HEK-293 SNCA-luciferase knock-in, luminescence, 24 h. 140,000 tested, 0.17% active;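 also: potency is read from the fitted curve at half-maximal effect; plate controls were DMSO cells for no effect and cell-free wells for full effect; nearly all actives have a fitted effect of over 45% in size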
IP6K1 inh – Primary qHTS assay for small molecule inhibitors of Inositol hexaphosphate kinase 1 (IP6K1); Inositol hexakisphosphate kinase 1 (Homo sapiens), Q92551; IP6K1 kinase, ADP-Glo luminescence, 2 h; active compounds read low; activity change, % (series mostly up to about 58 µM); 140,000 tested, 0.81% active; AID 1645851, 2021; in the data active = activity change below about -25%; also: % is scaled to controls: 0 for no effect and ±100 for the full control effect
Target sequence (Q92551 whole entry, looked up): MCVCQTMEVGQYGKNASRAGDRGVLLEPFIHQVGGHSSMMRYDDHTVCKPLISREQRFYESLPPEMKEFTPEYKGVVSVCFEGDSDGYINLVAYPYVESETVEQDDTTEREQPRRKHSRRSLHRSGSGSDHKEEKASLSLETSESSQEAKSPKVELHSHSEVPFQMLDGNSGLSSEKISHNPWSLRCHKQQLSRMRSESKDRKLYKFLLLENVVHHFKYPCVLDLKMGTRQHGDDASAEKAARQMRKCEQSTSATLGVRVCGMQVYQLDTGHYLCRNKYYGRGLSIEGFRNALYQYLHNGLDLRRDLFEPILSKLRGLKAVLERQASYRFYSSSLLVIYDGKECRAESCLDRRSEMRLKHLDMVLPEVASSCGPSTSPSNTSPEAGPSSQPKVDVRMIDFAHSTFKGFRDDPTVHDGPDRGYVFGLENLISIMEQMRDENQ
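ADP-Glo luminescence measures ADP made by human IP6K1 during a 2 h RT reaction with ATP/IP6 (mix at 1.3 mM/130 uM); top library doses 57.5 and 19.1 uM final.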
KDM5B inh – Primary screen for KDM5B Histone Demethylases FDH-coupled qHTS | 220,000 tested, 2.6% active | AID 1347165, 2019 | KDM5B demethylase, FDH-coupled NADH fluorescence (FDH is formaldehyde dehydrogenase) | Potency, µM (series often up to 57.7 µM), usual class: inhibitors; also: potency is read from the fitted curve at half-maximal effect; 0% is about no effect; nearly all actives have a fitted effect of over 70% in size
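Measured: NADH fluorescence change, 30 min, RT. System: KDM5BΔAP 200 nM final, H3K4me3 peptide, α-KG, Fe(II), ascorbate, NAD⁺ plus FDH, pH 7.5 HEPES. Compounds: titrated, 10 min pre-incubation with enzyme.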
HEK293 viab – GF-AFC viability counterscreen for inhibitors of alpha-synuclein gene (SNCA) expression; 150,000 tested, 0.12% active; Potency, µM (top dose mostly 57.1 µM), inactives show at the highest dose activity change, negative = cytotoxicity, most hits filed as cytotoxic; HEK-293-SNCA-luc viability, GF-AFC fluorescence, 24 h;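 also: potency is read from the fitted curve at half-maximal effect; 0% = DMSO-treated cells and -100% = medium-only wells without cells; nearly all actives have a fitted effect of over 30% in size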
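HEK-293-SNCA-luc cells (1500/well) plated 24 h, then exposed 24 h to a dilution series; GF-AFC added 30 min at 37C, fluorescence 405/540 nm; normalised to medium-only and DMSO wells, Hill fit.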
Active calls of the source: *; i = inactive; ? = inconclusive; . = not tested or not shown; [ ] = another dose, or the depositor's remark. Compounds with a hit are over-represented: about 2.9% of the library has one in this group of screens. Unless noted, calls follow the shape of the dose curve; as a rule, active = well fitted curve in the direction sought with a large enough effect; inconclusive = small, poorly fitted or top-dose-only effect, or another doubt; inactive = no such curve, though single readings can be large; an effect the other way counts as inactive or inconclusive.

SMILES	SNCA expr inhib	IP6K1 inh	KDM5B inh	HEK293 viab
COc1ccc(CCc2nc3nccc(-c4cc(OC)c(OC)c(OC)c4)n3n2)cc1	-30%	-12	?	-18%
Cc1ccc(-c2nc3cnccn3c2NCCC(=O)N2CCCCC2)cc1	-12%	18	32µM*	?
COc1ccc(N2CC(c3noc(-c4ccc5c(c4)OCO5)n3)CC2=O)cc1 (centres undefined)	-21%	-3	32µM*	7%
CC1(COc2ccc(-c3nc(COc4ccccc4)no3)cn2)CCCNC1 (centres undefined)	94%	19	?	-7%
COc1ccc2c(c1)CCc1c-2n[nH]c1C(=O)N1CCc2nc3cc(-c4ccccc4)[nH]n3c(=O)c2C1	-27%	0	?	-9%
C[S+](=O)([O-])c1ccc(-c2nc(C(=O)NCc3cccnc3)n3ccccc23)cc1	20%	-5	i	7%
CN(Cc1cccc(C(F)(F)F)c1)Cc1ccccc1OC(F)(F)F	0%	18	.	-2%
CCNC(=O)Nc1ccc2c(c1)CN(Cc1ccccc1OC)C(=O)C(C)O2 (centres undefined)	-11%	1	28µM*	13%
CC1CCN(S(=O)(=O)c2ccc3nc(-c4cccnc4)cc(C(=O)NCCCOC(C)C)c3c2)CC1	-18%	5	i	-17%
COCCCNC(=O)c1cn2ccnc(-c3ccc(OC)cc3)c2n1	-1%	19	25µM*	-15%
O=C(NCC1CCCO1)c1ccc2oc(-c3ccc(C(F)(F)F)cc3)nc2c1 (centres undefined)	88%	-1	25µM*	-3%
COc1ccc(-c2ccc3ncc(Nc4cccnc4OC)n3n2)cc1OC	-11%[87.6 µM]	-20	22µM*	-15%[87.6 µM]
O=C(N[C@H]1CCOC[C@H]1C1CCOCC1)c1cc(=O)[nH]c2ccc(F)cc12	5%	3	22µM*	3%
CCN(CC)CCCNC(=O)c1ccc(Cn2c(=O)[nH]c3cc(OC)c(OC)cc3c2=O)cc1	16%	13	?	-2%
O=C1CO[C@H]2CN(c3ncccn3)C[C@H]2N1Cc1ccncc1	6%[87.6 µM]	-1	40µM*	1%[87.6 µM]
CCOC(=O)c1ccccc1NC(=O)COc1ccccc1-c1nnc(-c2ccccc2)o1	?	25	i	?
O=C(NC1CCCCC1)c1ccc2nnc(-c3cccnc3)n2c1	-6%[87.6 µM]	25	.	-3%[87.6 µM]
Cc1nc2nc(SCC(=O)c3ccc4c(c3)OCO4)[nH]c2cc1Br	.	.	i	.
COc1ccc(-c2nccc3c(=O)cc(N(C)C)oc23)cn1	20%[87.6 µM]	-18	40µM*	-5%[87.6 µM]
Cc1ccc(C(=O)N[C@H]2CO[C@H]3[C@@H]2OC[C@@H]3Nc2nccc(-c3ccc4c(c3)OCO4)n2)cc1	-1%	-4	28µM*	-8%
O=C(NCc1ccc(N2CCOCC2)cc1)c1cccnc1N1CC2CC(C1)[C@H]1CCCC(=O)N1C2 (some centres undefined)	?	-1	?	12%
CN(Cc1ccc(F)cc1)c1ccc2ncc(Nc3ccncc3)n2n1	-22%[87.6 µM]	-6	?	-3%[87.6 µM]
CCc1cccc(NC(=O)N2CCCC(Cn3cnc4cccnc43)C2)c1 (centres undefined)	18%	-10	i	7%
O=c1c(-c2ccc(F)cc2)nc2cnc(Oc3ccccc3)nc2n1C1CC1	4%	.	.	-5%
O=C(CCc1ccccc1)N1CCC2(CC1)CN(c1ncccn1)CC2CO (centres undefined)	-11%	18	?	6%
SMILES	SNCA expr inhib	IP6K1 inh	KDM5B inh	HEK293 viab
Cn1c2c(c3ccccc31)CN(C(=O)Nc1ccc(Cl)cc1Cl)CC2	48%	-13	22µM*	5%
Cc1onc(-c2ccccc2)c1C(=O)NC1CCOC2(CCOCC2)C1 (centres undefined)	40%	14	i	2%
CCN(Cc1ccncc1)C(=O)CCC[C@@H]1[C@H]2CCCN3CCC[C@@H](CN1C(C)=O)[C@@H]23	24%	-6	?	-10%
CC(CCc1ccccc1)NC(=O)c1ccc2nccn2c1 (centres undefined)	10%[87.6 µM]	-4	35µM*	12%[87.6 µM]
O=C(Cc1cccc(C(F)(F)F)c1)N1CCN(c2nnc3ccc(Cl)cn23)CC1	-11%	4	25µM*	-1%
COc1ccc(-c2noc(-c3ccc(N4C[C@H]5CC[C@H]4C5)nc3)n2)cc1	32%	5	32µM*	-2%
CN1CCN(c2cc(=O)c3ccnc(-c4cccc(CO)c4)c3o2)CC1	27%[87.6 µM]	-18	28µM*	-6%[87.6 µM]
CN1C(=O)c2cccn2CC1CNC(=O)C1(S(=O)(=O)c2ccc(Cl)cc2)CC1 (centres undefined)	-7%	-1	i	-5%
Cc1cccc(-c2[nH]ncc2C=O)c1	.	.	i	.
Oc1cccc(-c2cc(C3=CCOCC3)c3cncn3c2)c1	-15%[87.6 µM]	-6	?	3%[87.6 µM]
O=C1CN(C(=O)COc2ccc(Cl)cc2)C(c2ccc(F)cc2)c2cc(Cl)ccc2N1 (centres undefined)	-20%	-11	i	-26%
O=C(N[C@@H]1CN(c2ncccn2)C[C@H]1CO)c1c(F)cccc1F	15%	2	?	0%
COc1ccccc1C(=O)N1CCn2c(nn(-c3ccc(C(F)(F)F)cc3)c2=O)C1	?	-1	79µM*	-14%
COCc1ccc2c(c1)c(OC(C)(C)C(=O)NC(C)C)nn2Cc1cccnc1	30%[87.6 µM]	3	?	5%[87.6 µM]
CCCc1noc(-c2cccn3c(CNC(=O)Cc4ccc(Cl)cc4)nnc23)n1	-15%	1	25µM*	-12%
Cc1ccc(C)c(OCC(=O)c2ccc3c(c2)N(CCCC(=O)NC2CCCCC2)C(=O)CO3)c1	3%	-8	i	18µM*
CN1CCCN(S(=O)(=O)c2cccc(Br)c2)c2ccccc21	?	-2	14µM*	-28%
Cc1ccc(Cl)cc1N1CCN(C(=O)c2cc3c(-c4ccccc4F)nn(C)c3s2)CC1	-2%	-13	?	5%
Cc1cccc(C(=O)Nc2ccc(Cl)cc2C(F)(F)F)c1C	.	.	i	.
COc1ccc(Nc2cc3c(cn2)CN(CCc2ccccc2)CCN3)cc1OC	4%[87.6 µM]	-10	?	?
COc1ccc(-c2ccnc(N[C@H]3CO[C@H]4[C@@H]3OC[C@@H]4NC(=O)CC3(CC(=O)O)CCCC3)n2)cc1	-4%	-15	28µM*	1%
CC(C)CC(=O)NC(C(=O)N1CCCCC1)C1CCN(C(=O)c2ccc(Cl)cc2)CC1 (centres undefined)	12%	8	i	-2%
CS(=O)(=O)N1CCC[C@@]2(CCN(Cc3nccs3)C2)C1	10%	.	.	-6%
CC(C)Nc1ncc(C(=O)NC2CC(=O)N(Cc3cccc(F)c3)C2)cn1 (centres undefined)	?	21	22µM*	2%
COc1ccc(CN2CCNc3cnc(Nc4ccccc4)cc3C2)cc1O	-24%[87.6 µM]	-21	40µM*	-15%[87.6 µM]
CO[C@H]1[C@H](NC(=O)c2cc3ccccc3[nH]2)c2ccccc2C12CCNCC2	5%	5	22µM*	-1%
Oc1ccccc1-c1cc(C2=CCOCC2)c2cncn2c1	2%[87.6 µM]	-13	32µM*	2%[87.6 µM]

High-throughput results as filed in PubChem.
